# From PMC4336329 (PLoS ONE, 2015)
# Hit rate of the full screen: of about 310,000 compounds, about 14,000 (4.5%) showed an effect of 50% or more. Effects have a minus sign here. Only a selection was taken, and strong results are over-represented in it overall.
# Target: human ether-à-go-go-related gene (hERG) potassium channel (human, UniProt Q12809)
# Test: primary screen, population patch clamp on CHO cells stably expressing hERG; higher = less effect of the substance
# 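Note: peak tail current of the secondary pulse compared with the same well before compound.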
# Sequence of human ether-à-go-go-related gene (hERG) potassium channel (Q12809 whole entry, looked up): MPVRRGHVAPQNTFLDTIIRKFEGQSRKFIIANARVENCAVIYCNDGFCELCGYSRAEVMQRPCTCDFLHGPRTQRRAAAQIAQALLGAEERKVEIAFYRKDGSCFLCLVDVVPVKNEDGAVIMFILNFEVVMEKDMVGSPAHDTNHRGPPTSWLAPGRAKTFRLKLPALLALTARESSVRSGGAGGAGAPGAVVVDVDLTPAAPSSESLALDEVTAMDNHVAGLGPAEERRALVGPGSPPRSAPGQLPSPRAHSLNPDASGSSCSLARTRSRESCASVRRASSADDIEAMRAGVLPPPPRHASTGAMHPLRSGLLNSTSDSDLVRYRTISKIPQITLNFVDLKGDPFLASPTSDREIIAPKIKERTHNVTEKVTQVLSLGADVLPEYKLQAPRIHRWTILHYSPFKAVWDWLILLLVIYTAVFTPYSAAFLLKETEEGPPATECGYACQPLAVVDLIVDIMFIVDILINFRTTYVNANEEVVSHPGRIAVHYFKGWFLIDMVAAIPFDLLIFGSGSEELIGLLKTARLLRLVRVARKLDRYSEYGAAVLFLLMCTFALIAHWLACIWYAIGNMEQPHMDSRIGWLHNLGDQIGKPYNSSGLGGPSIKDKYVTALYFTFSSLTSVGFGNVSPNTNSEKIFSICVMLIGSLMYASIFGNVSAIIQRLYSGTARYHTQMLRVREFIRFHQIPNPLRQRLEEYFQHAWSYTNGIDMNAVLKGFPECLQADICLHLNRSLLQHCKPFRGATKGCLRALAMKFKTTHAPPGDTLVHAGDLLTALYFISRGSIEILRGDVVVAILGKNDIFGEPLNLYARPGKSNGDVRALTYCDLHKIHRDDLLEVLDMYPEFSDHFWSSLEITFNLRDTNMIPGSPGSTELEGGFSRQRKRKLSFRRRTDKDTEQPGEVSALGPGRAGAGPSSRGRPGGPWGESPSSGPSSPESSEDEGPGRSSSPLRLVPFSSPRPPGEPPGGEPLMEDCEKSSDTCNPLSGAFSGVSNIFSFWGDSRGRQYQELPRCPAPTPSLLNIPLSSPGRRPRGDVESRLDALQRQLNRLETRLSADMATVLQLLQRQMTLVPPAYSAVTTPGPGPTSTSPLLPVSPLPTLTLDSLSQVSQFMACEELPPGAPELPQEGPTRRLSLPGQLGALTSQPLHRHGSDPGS
row,Compound,"hERG current change (%, negative = inhibition) at 10uM [%]"
1,CCCn1c(SCC(=O)Nc2ccc(C(=O)Nc3ccccc3OC)cc2)n[nH]c1=O,11.9
2,COc1ccc(OCC(=O)Nc2ccc3c(c2)nc(CCNC(C)=O)n3C)cc1,13.1
3,C[C@]12CCC3C(CC[C@H]4CC(O)CC[C@]34C)C1CC/C2=N/NC(=O)c1ccncc1 (some centres unmarked),-10.8
4,O=C(CS(=O)(=O)c1ccccc1)Nc1nc(-c2ccc(F)cc2)cs1,16.6
5,Cc1ccc(C(=O)N2CCN(c3ncccn3)CC2)o1,13.4
6,NC(=O)CSc1nc2scc(-c3ccc(Cl)cc3)c2c(=O)n1Cc1ccccc1,33.1
7,Cc1ccc(NC(=O)CSc2nc(N)c3c4c(sc3n2)CSC(C)(C)C4)cc1,14.2
8,Cc1ccc2c(c1)N(CC(=O)NCc1cccs1)C(=O)CO2,5.4
9,COc1ccc(Nc2nc(N3CCN(S(=O)(=O)N(C)C)CC3)nc3ccccc23)cc1,-5.03
10,Cc1ccc(CN2CCN(CC(=O)O)C2=O)cc1,41.5
11,Cc1ccc2nc(Cl)c(/C=N/NC(=O)[C@H]3C[C@@H]3c3ccccc3)cc2c1,19.5
12,c1ccc(CN2CCN(c3ncnc4c3[nH]c3ccccc34)CC2)cc1,-62.5
13,CNC(=O)c1c(NC(=O)c2ccc(S(=O)(=O)N3CCCCC3)cc2)sc2c1CCN(C(C)C)C2,-65.8
14,CC(C)NC(=O)/C(=C/c1ccco1)c1ccccc1,-2.25
15,CC(C)COc1ccc(C(=O)N2C(=O)c3ccc(N)cc3C2=O)cc1,4.32
16,O=C(O)COc1ccccc1/C=N/NC(=O)CN1CCN(S(=O)(=O)c2ccc(Br)cc2)CC1,4.89
17,Cn1c(CN2CCCCC2)nc2cc(NS(=O)(=O)c3ccc(F)cc3)ccc21,-54.2
18,O=c1cc(N2CCCCC2)c(-c2ccccc2)nn1Cc1cccc(Cl)c1,0.996
19,CC(=O)Nc1ccc(S(=O)(=O)N(C)CC(=O)Nc2cccc(S(=O)(=O)N3CCCC3)c2)cc1,-8.1
20,CC(C)(C)NC(=O)CN1CCC(NC(=O)C23CC4CC(CC(C4)C2)C3)CC1,28.1
21,COCC(=O)Nc1cc(C(=O)Nc2ccccc2C)ccc1Cl,-3.92
22,CCOc1ccc2nc(N3CCC(C(=O)N4CCN(c5ncccn5)CC4)CC3)sc2c1,-13.4

row,Compound,"hERG current change (%, negative = inhibition) at 10uM [%]"
1,CC(C)c1cc(CN2CCN(Cc3ccc(F)c(F)c3)C(CCO)C2)[nH]n1 (centres unmarked),-52.4
2,CCc1ccc(S(=O)(=O)NCc2cn3ccccc3n2)s1,-11
3,CCc1nn(CC(=O)NCCCN2CCN(C)CC2)c(=O)c2cc3sc(C)cc3n12,14.8
4,Cn1cc(CN2CCCC(C(=O)c3cc(F)ccc3F)C2)c2ccccc21 (centres unmarked),-31.1
5,Cc1c(C(=O)NCC2COc3ccccc3O2)oc2ccc(S(=O)(=O)N3CC(C)CC(C)C3)cc12 (centres unmarked),12.4
6,OCCC#Cc1ccc(CN2CCN(Cc3ccccc3)C(CCO)C2)cc1 (centres unmarked),-15
7,c1nc(N2CCCCC2)c2[nH]cnc2n1,9.4
8,COc1ccc(NS(=O)(=O)c2cc(NC(=O)c3ccc(=O)[nH]c3)ccc2C)cc1,15.1
9,CC1CCN(C(=S)Nc2ccc(F)cc2)CC1,3.1
10,COc1ccc(C(=O)N/C(=C/c2cccs2)C(=O)NCCCn2ccnc2)cc1OC,-7.14
11,CCOc1cc(CNCCc2ccc(S(N)(=O)=O)cc2)ccc1OCC(=O)NC(C)(C)C.Cl,4.8
12,CCN(CC)CCN(C(=O)c1ccc2c(c1)CCCC2)c1nc2ccc(OC)cc2s1.Cl,-5.4
13,O=C(c1ccc(-c2ccccc2)cc1)N1CCN(c2ccccc2F)CC1,7.96
14,CN(C)C(=S)SCC(=O)Nc1cccc(C(F)(F)F)c1,-54.6
15,O=C(/C=C/c1ccc(F)cc1)NCCCn1ccnc1,-31.9
16,Oc1ccc(-[n+]2c(-c3ccccc3)cc(-c3ccccc3)cc2-c2ccccc2)cc1.[O-][Cl+3]([O-])([O-])[O-],-71.3
17,Cc1cccc(S(=O)(=O)N2CCC(CO)(Cc3ccccc3)CC2)c1,-2.74
18,CC1(C)CC(NC(=S)NCc2ccco2)CC(C)(C)N1,18.9
19,O=C(NCCn1cccn1)c1ccc(OC2CCN(CCc3ccccc3)CC2)cc1,-41.3
20,Cc1ncc(CN2CCCC(C(=O)Nc3ccc(-c4cccc(F)c4)cc3)C2)n1C (centres unmarked),-69.5
21,Cc1ccc(N(C(=O)c2csnn2)C(C(=O)NC2CCCCC2)c2ccncc2)cc1 (centres unmarked),-1.71
22,Cc1ncc2c(c1OC(=O)c1ccc([N+](=O)[O-])cc1)COC(C)(C)OC2,-65.8
